{
  "source": "paper PMC9911399",
  "about": "“Two distinct binding modes provide the RNA-binding protein RbFox with extraordinary sequence specificity”",
  "binders": {"B1": {"name": "AAAUAAA (DNA:RNA)", "RNA": "GGGAGACCGGAAUUCAGAUUGUCCAAAUAAAUUAAAUCCCGUCGUAGCCACCA", "DNA 1": "CAATCTGAATTCCGGTCTCCC", "DNA 2": "TGGTGGCTACGACGGGATT"}, "B2": {"name": "AAAGAGU (DNA:RNA)", "RNA": "B1 RNA with U28G, A30G, A31U", "DNA 1": "CAATCTGAATTCCGGTCTCCC", "DNA 2": "TGGTGGCTACGACGGGATT"}, "B3": {"name": "AGUGGCG (DNA:RNA)", "RNA": "B1 RNA with A26G, A27U, U28G, A29G, A30C, A31G", "DNA 1": "CAATCTGAATTCCGGTCTCCC", "DNA 2": "TGGTGGCTACGACGGGATT"}, "B4": {"name": "CUCUGUC (DNA:RNA)", "RNA": "B1 RNA with A25C, A26U, A27C, A29G, A30U, A31C", "DNA 1": "CAATCTGAATTCCGGTCTCCC", "DNA 2": "TGGTGGCTACGACGGGATT"}, "B5": {"name": "GUGCGCC (DNA:RNA)", "RNA": "GGGAGACCGGAAUUCAGAUUGUCCGUGCGCCUUAAAUCCCGUCGUAGCCACCA", "DNA 1": "CAATCTGAATTCCGGTCTCCC", "DNA 2": "TGGTGGCTACGACGGGATT"}, "B6": {"name": "CUUACGG (DNA:RNA)", "RNA": "B5 RNA with G25C, G27U, C28A, G29C, C30G, C31G", "DNA 1": "CAATCTGAATTCCGGTCTCCC", "DNA 2": "TGGTGGCTACGACGGGATT"}, "B7": {"name": "UGGUUGC (DNA:RNA)", "RNA": "B5 RNA with G25U, U26G, C28U, G29U, C30G", "DNA 1": "CAATCTGAATTCCGGTCTCCC", "DNA 2": "TGGTGGCTACGACGGGATT"}, "B8": {"name": "UGGGGGU (DNA:RNA)", "RNA": "B5 RNA with G25U, U26G, C28G, C30G, C31U", "DNA 1": "CAATCTGAATTCCGGTCTCCC", "DNA 2": "TGGTGGCTACGACGGGATT"}, "B9": {"name": "UGGGGUU (DNA:RNA)", "RNA": "B5 RNA with G25U, U26G, C28G, C30U, C31U", "DNA 1": "CAATCTGAATTCCGGTCTCCC", "DNA 2": "TGGTGGCTACGACGGGATT"}, "B10": {"name": "CUGGGGU (DNA:RNA)", "RNA": "B5 RNA with G25C, C28G, C30G, C31U", "DNA 1": "CAATCTGAATTCCGGTCTCCC", "DNA 2": "TGGTGGCTACGACGGGATT"}, "B11": {"name": "CGGUUGC (DNA:RNA)", "RNA": "B5 RNA with G25C, U26G, C28U, G29U, C30G", "DNA 1": "CAATCTGAATTCCGGTCTCCC", "DNA 2": "TGGTGGCTACGACGGGATT"}, "B12": {"name": "UGGUUGG (DNA:RNA)", "RNA": "B1 RNA with A25U, A26G, A27G, A29U, A30G, A31G", "DNA 1": "CAATCTGAATTCCGGTCTCCC", "DNA 2": "TGGTGGCTACGACGGGATT"}, "B13": {"name": "UCAAACU (DNA:RNA)", "RNA": "B1 RNA with A25U, A26C, U28A, A30C, A31U", "DNA 1": "CAATCTGAATTCCGGTCTCCC", "DNA 2": "TGGTGGCTACGACGGGATT"}, "B14": {"name": "AUUAGUA (DNA:RNA)", "RNA": "B1 RNA with A26U, A27U, U28A, A29G, A30U", "DNA 1": "CAATCTGAATTCCGGTCTCCC", "DNA 2": "TGGTGGCTACGACGGGATT"}, "B15": {"name": "CGGAAGU (DNA:RNA)", "RNA": "B1 RNA with A25C, A26G, A27G, U28A, A30G, A31U", "DNA 1": "CAATCTGAATTCCGGTCTCCC", "DNA 2": "TGGTGGCTACGACGGGATT"}, "B16": {"name": "UCUUCCA (DNA:RNA)", "RNA": "B1 RNA with A25U, A26C, A27U, A29C, A30C", "DNA 1": "CAATCTGAATTCCGGTCTCCC", "DNA 2": "TGGTGGCTACGACGGGATT"}, "B17": {"name": "GCCCGCU (DNA:RNA)", "RNA": "B5 RNA with U26C, G27C, C31U", "DNA 1": "CAATCTGAATTCCGGTCTCCC", "DNA 2": "TGGTGGCTACGACGGGATT"}, "B18": {"name": "GCUUGCC (DNA:RNA)", "RNA": "B5 RNA with U26C, G27U, C28U", "DNA 1": "CAATCTGAATTCCGGTCTCCC", "DNA 2": "TGGTGGCTACGACGGGATT"}, "B19": {"name": "GCCCUGC (DNA:RNA)", "RNA": "B5 RNA with U26C, G27C, G29U, C30G", "DNA 1": "CAATCTGAATTCCGGTCTCCC", "DNA 2": "TGGTGGCTACGACGGGATT"}, "B20": {"name": "CCGCCUG (DNA:RNA)", "RNA": "B5 RNA with G25C, U26C, G29C, C30U, C31G", "DNA 1": "CAATCTGAATTCCGGTCTCCC", "DNA 2": "TGGTGGCTACGACGGGATT"}, "B21": {"name": "CGCCUGC (DNA:RNA)", "RNA": "B5 RNA with G25C, U26G, G27C, G29U, C30G", "DNA 1": "CAATCTGAATTCCGGTCTCCC", "DNA 2": "TGGTGGCTACGACGGGATT"}, "B22": {"name": "GCCCCUG (DNA:RNA)", "RNA": "B5 RNA with U26C, G27C, G29C, C30U, C31G", "DNA 1": "CAATCTGAATTCCGGTCTCCC", "DNA 2": "TGGTGGCTACGACGGGATT"}, "B23": {"name": "GCCUGUG (DNA:RNA)", "RNA": "B5 RNA with U26C, G27C, C28U, C30U, C31G", "DNA 1": "CAATCTGAATTCCGGTCTCCC", "DNA 2": "TGGTGGCTACGACGGGATT"}, "B24": {"name": "CGCCUUG (DNA:RNA)", "RNA": "B5 RNA with G25C, U26G, G27C, G29U, C30U, C31G", "DNA 1": "CAATCTGAATTCCGGTCTCCC", "DNA 2": "TGGTGGCTACGACGGGATT"}, "B25": {"name": "GCCUGCU (DNA:RNA)", "RNA": "B5 RNA with U26C, G27C, C28U, C31U", "DNA 1": "CAATCTGAATTCCGGTCTCCC", "DNA 2": "TGGTGGCTACGACGGGATT"}, "B26": {"name": "GCCUUGC (DNA:RNA)", "RNA": "B5 RNA with U26C, G27C, C28U, G29U, C30G", "DNA 1": "CAATCTGAATTCCGGTCTCCC", "DNA 2": "TGGTGGCTACGACGGGATT"}, "B27": {"name": "GCUGCUU (DNA:RNA)", "RNA": "B5 RNA with U26C, G27U, C28G, G29C, C30U, C31U", "DNA 1": "CAATCTGAATTCCGGTCTCCC", "DNA 2": "TGGTGGCTACGACGGGATT"}, "B28": {"name": "GCCUGUC (DNA:RNA)", "RNA": "B5 RNA with U26C, G27C, C28U, C30U", "DNA 1": "CAATCTGAATTCCGGTCTCCC", "DNA 2": "TGGTGGCTACGACGGGATT"}},
  "note": "Changes are numbered by the printed parent chain; changes in the protein carry UniProt numbers. Over roughly 16,000 sequences, “ka relative to ugcaugu” has its median near 0.0091; the highest 2% begin near 0.032. For the sample, the highest values were picked, then their nearest neighbours and some sequences at random.",
  "data": [
    {"target": "T1, RBFOX1 RRM (Homo sapiens, UniProt Q9NWB1 109-208)", "T1 sequence": "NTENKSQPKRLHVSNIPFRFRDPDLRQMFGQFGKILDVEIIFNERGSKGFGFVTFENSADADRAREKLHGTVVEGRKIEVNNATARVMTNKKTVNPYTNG", "experiment": "EMSA; HiTS-Eq, 1 nM pool, 10 min; buffer printed only for the single-RNA assays: 10 mM Tris pH 7.5, 150 mM NaCl, 3.4 mM EDTA, 0.001% NP-40, 30 C", "conditions": "tags: His6 N-terminal (pET28a); label: 5' 32P", "in_short": "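A pool of RNA with 7 randomized nucleotides, 5′-radiolabelled and with DNA-annealed flanks, was equilibrated at 1 nM for 10 min in 50 µL with purified RbFox RRM, wild type or mutant, across increasing protein concentrations. Free RNA was separated by 8% native PAGE, excised, reverse-transcribed, barcoded by PCR and sequenced. Relative association constants were obtained from read-count changes of each RNA species versus the control reaction and normalised to the cognate motif.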", "values": [
      {"binder": "B1", "binding signal": "0.000652 KA relative to UGCAUGU"},
      {"binder": "B2", "binding signal": "0.00527 KA relative to UGCAUGU"},
      {"binder": "B3", "binding signal": "0.0184 KA relative to UGCAUGU"},
      {"binder": "B4", "binding signal": "0.00978 KA relative to UGCAUGU"},
      {"binder": "B5", "binding signal": "0.0184 KA relative to UGCAUGU"},
      {"binder": "B6", "binding signal": "0.00764 KA relative to UGCAUGU"},
      {"binder": "B7", "binding signal": "0.0455 KA relative to UGCAUGU"},
      {"binder": "B8", "binding signal": "0.0229 KA relative to UGCAUGU"},
      {"binder": "B9", "binding signal": "0.036 KA relative to UGCAUGU"},
      {"binder": "B10", "binding signal": "0.018 KA relative to UGCAUGU"},
      {"binder": "B11", "binding signal": "0.0256 KA relative to UGCAUGU"},
      {"binder": "B12", "binding signal": "0.0294 KA relative to UGCAUGU"},
      {"binder": "B13", "binding signal": "0.00177 KA relative to UGCAUGU"},
      {"binder": "B14", "binding signal": "0.00672 KA relative to UGCAUGU"},
      {"binder": "B15", "binding signal": "0.0236 KA relative to UGCAUGU"},
      {"binder": "B16", "binding signal": "0.00385 KA relative to UGCAUGU"},
      {"binder": "B17", "binding signal": "0.0168 KA relative to UGCAUGU"},
      {"binder": "B18", "binding signal": "0.0307 KA relative to UGCAUGU"},
      {"binder": "B19", "binding signal": "0.0133 KA relative to UGCAUGU"},
      {"binder": "B20", "binding signal": "0.0178 KA relative to UGCAUGU"},
      {"binder": "B21", "binding signal": "0.0343 KA relative to UGCAUGU"},
      {"binder": "B22", "binding signal": "0.016 KA relative to UGCAUGU"},
      {"binder": "B23", "binding signal": "0.034 KA relative to UGCAUGU"},
      {"binder": "B24", "binding signal": "0.0242 KA relative to UGCAUGU"},
      {"binder": "B25", "binding signal": "0.0359 KA relative to UGCAUGU"},
      {"binder": "B26", "binding signal": "0.0319 KA relative to UGCAUGU"},
      {"binder": "B27", "binding signal": "0.0216 KA relative to UGCAUGU"},
      {"binder": "B28", "binding signal": "0.0275 KA relative to UGCAUGU"}
    ]}
  ]
}
